In PubChem BioAssay:
Activity calls are given as the source filed them.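 How the source made its calls, unless noted: active means compound raises GLP1 secretion from the human gut endocrine cells, with no numeric limit stated; inactive means the rest.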

Tests used:
[1] = stimulators of nuclear beta-catenin in C2C12, primary screen, imaging, WNT3A-conditioned medium, mouse C2C12, NPC library (AID 1117326; in the data active means nuclear beta-catenin stimulation mostly above about 4.2%, no sharp cut-off; inactive means mostly below about 10%); conditions: stronger effect = higher value
[2] = stimulators of insulin release from INS-1E, primary screen, cell-based, 5 mM glucose, NPC library (AID 1117329;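 active means compound raises insulin release from rat beta cells at 5 mM glucose, no numeric limit stated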); conditions: rat INS-1E insulin secretion, at 10 µM, stronger effect = higher value
[3] = growth inhibition of GSK3B-pretreated HCT116 cells – cell-based, CellTiter-Glo, 0.2 to 20 µM (AID 1117336;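 active means compounds lowering colon cancer cell viability after pretreatment blocking the GSK3B kinase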); conditions: HCT116 viability after GSK3B inhibitor, at 20 µM, stronger effect = higher value
[4] = inhibition of endothelial tube formation, primary screen, imaging, VEGF stimulated, CD31 staining, tube area, NPC library (AID 1117340;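 active means compound that reduces growth-factor-driven endothelial tube area in a mixed cell culture, no cutoff stated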); conditions: VEGF-stimulated ADSC/ECFC co-culture, at 10 µM, stronger effect = higher value
[5] = glucagon-like peptide 1 release enhancers, primary assay, NCI-H716 cell line, NPC library (AID 1117341); conditions: NCI-H716 cells, at 10 µM, stronger effect = higher value
[6] = HCT116 colon cancer cell growth inhibition, primary screen, CellTiter-Glo luminescence, NPC library (AID 1117342;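 active means compounds that lower survival of HCT116 colon cancer cells in the luminescence readout, no numeric limit stated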); conditions: at 20 µM (top of the series)
[7] = CellTiter-Glo luminescent readout of SW480 viability loss, NPC library primary (AID 1117343;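 active means compounds that lower viability of the colon cancer cells in the luminescence readout, with no numeric limit stated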); conditions: CellTiter-Glo luminescence; at 20 µM (top of the series) unless noted
[8] = decreased DLD-1 cellular survival, CellTiter-Glo luminescent readout, NPC compound collection, primary HTS (AID 1117346;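 active means compounds that lower survival of DLD-1 colon cancer cells in the luminescence readout, no cutoff given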); conditions: DLD-1 viability, CellTiter-Glo luminescence; at 20 µM (top of the series)
[9] = LFS_MB_P medulloblastoma growth inhibition, cell-based, chromothripsis tumors, cisplatin or BGB combos (AID 1671449; in the data active means inhibition above about 80%;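 further: cells exposed for 96 hours; 0% = vehicle DMSO and 100% = killing by high DMSO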); conditions: LFS_MB_P medulloblastoma cells
[10] = HDN33 neuroblastoma growth inhibition, cell-based, chromothripsis tumors, cisplatin or BGB combos (AID 1671450; in the data active means inhibition above about 80%;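 further: cells exposed to compound for four days; 0% = vehicle DMSO and 100% = cell killing by high DMSO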); conditions: HDN33 neuroblastoma cells, stronger effect = higher value
[11] = ICB984 medulloblastoma cell growth inhibition, synergistic combos for chromothripsis tumors, cisplatin or BGB combos (AID 1671451; call rule not given here;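 further: cells exposed for 96 hours before readout; 0% = vehicle DMSO and 100% = killing by high DMSO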); conditions: ICB984 medulloblastoma cells, drug combinations, stronger effect = higher value
[12] = sensitizers of A549 cells to miR-34 induction, primary screen, imaging, A549 dox-inducible miR-34, nuclei and caspase counts (AID 1347080;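 active means compounds whose cell count with miR-34 switched on is under 0.7 times the count with it off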); conditions: A549 miR-34 inducible, Hoechst nuclei count, 48 h
[13] = viability rescue of complex I mutant cybrids, primary screen, cell-based, galactose medium, ATP luminescence (AID 1645843;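 active means z-score of at least 1.8 in each of two replicates, scored against plate mean and spread of sample wells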;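 further: positive z means more ATP and so rescue of galactose-driven cybrid death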); conditions: complex I mutant cybrid cells, 72 h, stronger effect = higher value
[14] = target: Mitogen-activated protein kinase 7 (Homo sapiens) (UniProt Q13164); assay: ERK5 transactivation activators in reporter cells, primary screen, cell-based, HTS (AID 1508626;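 active means luciferase signal above three times the same-plate solvent-only control wells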;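 further: luciferase driven by Gal4-ERK5 fusion binding five Gal4 sites before minimal TATA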); conditions: HeLa Gal4-ERK5 transactivation, 18 h, at 5 µM, stronger effect = higher value
Sequence of Mitogen-activated protein kinase 7 (Homo sapiens) (Q13164 whole entry, looked up, the tested form may be a part): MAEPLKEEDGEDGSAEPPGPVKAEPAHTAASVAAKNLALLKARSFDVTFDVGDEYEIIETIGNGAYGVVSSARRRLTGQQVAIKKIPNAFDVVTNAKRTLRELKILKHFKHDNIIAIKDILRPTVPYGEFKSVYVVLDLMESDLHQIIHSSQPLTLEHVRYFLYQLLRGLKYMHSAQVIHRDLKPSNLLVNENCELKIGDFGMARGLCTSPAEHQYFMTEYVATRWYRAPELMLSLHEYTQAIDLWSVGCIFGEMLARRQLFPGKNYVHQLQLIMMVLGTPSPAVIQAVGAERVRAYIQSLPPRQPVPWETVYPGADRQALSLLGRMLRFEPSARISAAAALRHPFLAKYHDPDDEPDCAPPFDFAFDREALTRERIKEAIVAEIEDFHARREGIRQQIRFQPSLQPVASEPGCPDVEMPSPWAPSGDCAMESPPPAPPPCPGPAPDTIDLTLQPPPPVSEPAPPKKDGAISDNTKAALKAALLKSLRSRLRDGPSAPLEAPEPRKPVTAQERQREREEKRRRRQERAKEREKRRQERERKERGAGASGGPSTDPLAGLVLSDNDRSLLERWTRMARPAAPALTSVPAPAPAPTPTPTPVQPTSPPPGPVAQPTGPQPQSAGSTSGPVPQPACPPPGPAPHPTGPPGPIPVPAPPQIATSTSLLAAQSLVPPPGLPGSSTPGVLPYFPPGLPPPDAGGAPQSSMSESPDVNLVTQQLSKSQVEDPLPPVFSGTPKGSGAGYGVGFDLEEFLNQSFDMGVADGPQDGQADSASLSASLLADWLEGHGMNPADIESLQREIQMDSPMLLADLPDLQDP

Q: For `Cc1ccc2nc(N)[nH]c(=O)c2c1Sc1ccncc1`, which nuclear beta-catenin stimulation ([1]; at 10 µM) is on record?
A: 63.4% (active)

Q: And the nuclear beta-catenin stimulation ([1]; stimulation, at 2 µM)?
A: 61.7%

Q: And the insulin secretion stimulation [2]?
A: 1.1% (inactive)

Q: What about the viability decrease [3] of the same compound?
A: 94.2% (active)

Q: And the tube area decrease [4]?
A: 50.9% (active)

Q: And the GLP1 secretion stimulation [5]?
A: 1.3% (inactive)

Q: And the inhibition of viability [6]?
A: 81.5% (active)

Q: What about the viability decrease (inhibition) [7] of the same compound?
A: 78.8% (active)

Q: And the viability decrease (inhibition) [8]?
A: 42.1% (inactive)

Q: And the inhibition ([9]; at 0.5 µM, stronger effect = higher value)?
A: 15.7% (inactive)

Q: And the inhibition ([9]; measured here: combination with BGB IC20, at 0.005 µM)?
A: -4.28%

Q: And the inhibition ([9]; measured here: combination with BGB IC40, at 0.005 µM)?
A: -17.9%

Q: And the inhibition ([9]; measured here: combination with BGB IC40, at 0.05 µM)?
A: -6.64%

Q: What about the inhibition ([9]; measured here: combination with cisplatin, at 0.5 µM, stronger effect = higher value) of the same compound?
A: 12.2%

Q: And the inhibition ([9]; measured here: combination with cisplatin, at 5 µM, stronger effect = higher value)?
A: -5.06%

Q: What about the inhibition ([10]; BGB combo, at 5 µM) of the same compound?
A: 21.4%

Q: What about the inhibition ([10]; at 0.5 µM) of the same compound?
A: -26.6% (inactive)

Q: What about the inhibition ([10]; cisplatin combo, at 5 µM) of the same compound?
A: 28.1%

Q: And the inhibition ([10]; measured here: with BGB IC20 combination, at 0.5 µM)?
A: -32.4%

Q: And the inhibition ([10]; measured here: with cisplatin IC20 combination, at 0.5 µM)?
A: -14.7%

Q: What about the inhibition ([10]; single agent, at 5 µM) of the same compound?
A: 43.4%

Q: What about the inhibition ([11]; BGB IC20 combo, at 0.005 µM) of the same compound?
A: -27.9%

Q: What about the inhibition ([11]; BGB IC40 combo, at 0.005 µM) of the same compound?
A: -29.4%

Q: And the inhibition ([11]; BGB IC40 combo, at 0.05 µM)?
A: -15.3%

Q: And the inhibition ([11]; at 0.5 µM)?
A: -23.3% (inactive)

Q: What about the inhibition ([11]; cisplatin combo, at 0.05 µM) of the same compound?
A: -21.2%

Q: And the inhibition ([11]; cisplatin combo, at 0.5 µM)?
A: -25.7%

Q: And the inhibition ([11]; cisplatin combo, at 5 µM)?
A: -19.8%

Q: And the inhibition ([11]; measured here: 5 uM single agent, at 5 µM)?
A: -37.5%

Q: For `CCCn1cnc2c1c(=O)n(CCCCC(C)=O)c(=O)n2C`, which nuclear beta-catenin stimulation ([1]; at 10 µM) is on record?
A: 6.6% (inactive)

Q: And the nuclear beta-catenin stimulation ([1]; stimulation, at 2 µM)?
A: -0.2%

Q: And the insulin secretion stimulation [2]?
A: -1.25% (inactive)

Q: What about the viability decrease [3] of the same compound?
A: 14.1% (inactive)

Q: What about the GLP1 secretion stimulation [5] of the same compound?
A: -4.5% (inactive)

Q: What about the inhibition of viability [6] of the same compound?
A: 20.6% (inactive)

Q: What about the viability decrease (inhibition) [7] of the same compound?
A: -2.8% (inactive)

Q: And the viability decrease (inhibition) [8]?
A: 19.6% (inactive)

Q: And the fold change ([12]; stronger effect = lower value, cell number ratio, induced over uninduced)?
A: 1.02 (inactive)

Q: And the fold change ([12]; measured here: relative caspase fold change +Dox/-Dox)?
A: 0.994

Q: What about the cell count ([12]; measured here: total cells with miR-34 induction, stronger effect = lower value) of the same compound?
A: 10000

Q: What about the cell count ([12]; measured here: total cells without miR-34 induction) of the same compound?
A: 9790

Q: And the z-score [13]?
A: 0.675 (inactive)

Q: For `CCCCCCCC(=O)OCC(COC(=O)CCCCCCC)OC(=O)CCCCCCC`, which nuclear beta-catenin stimulation ([1]; at 10 µM) is on record?
A: -0.5% (inactive)

Q: And the nuclear beta-catenin stimulation ([1]; stimulation, at 2 µM)?
A: -1.9%

Q: And the insulin secretion stimulation [2]?
A: 0.2% (inactive)

Q: What about the GLP1 secretion stimulation [5] of the same compound?
A: -5.4% (inactive)

Q: With `C#C[C@]1(OC(C)=O)CC[C@H]2[C@@H]3CCC4=C/C(=N/O)CC[C@@H]4[C@H]3CC[C@@]21CC` as the compound, how does the nuclear beta-catenin stimulation ([1]; at 10 µM) read?
A: 3.7% (inactive)

Q: What about the nuclear beta-catenin stimulation ([1]; stimulation, at 2 µM) of the same compound?
A: 2.1%

Q: What about the insulin secretion stimulation [2] of the same compound?
A: -0.2% (inactive)

Q: And the viability decrease [3]?
A: 98.8% (active)

Q: What about the tube area decrease [4] of the same compound?
A: 99% (active)

Q: And the GLP1 secretion stimulation [5]?
A: -2.6% (inactive)

Q: And the inhibition of viability [6]?
A: 99.1% (active)

Q: And the viability decrease (inhibition) [7]?
A: 102% (active)

Q: What about the viability decrease (inhibition) [8] of the same compound?
A: 101% (active)

Q: And the luciferase signal [14]?
A: 24 AU (inactive)

Q: For `O=[N+]([O-])c1cccc(S(=O)(=O)NCCNS(=O)(=O)c2cccc([N+](=O)[O-])c2)c1`, which nuclear beta-catenin stimulation ([1]; at 10 µM) is on record?
A: 0.3% (inactive)

Q: And the nuclear beta-catenin stimulation ([1]; stimulation, at 2 µM)?
A: 0.2%

Q: And the insulin secretion stimulation [2]?
A: -0.55% (inactive)

Q: And the viability decrease [3]?
A: 38.9% (inactive)

Q: What about the GLP1 secretion stimulation [5] of the same compound?
A: 3.1% (inactive)

Q: What about the inhibition of viability [6] of the same compound?
A: 7.6% (inactive)

Q: And the viability decrease (inhibition) [7]?
A: 6.5% (inactive)

Q: And the viability decrease (inhibition) [8]?
A: 14.5% (inactive)

Q: Which results are given for `CC(=O)Oc1ccc2c(c1)CC[C@@H]1[C@@H]2CC[C@]2(C)[C@@H](O)CC[C@@H]12`?
A: nuclear beta-catenin stimulation ([1]; at 10 µM): 6.2% (inactive); nuclear beta-catenin stimulation ([1]; stimulation, at 2 µM): 4.6%; insulin secretion stimulation [2]: 1.3% (inactive); viability decrease [3]: 13.1% (inactive); tube area decrease [4]: -71.2% (inactive); GLP1 secretion stimulation [5]: 1.6% (inactive); inhibition of viability [6]: 41.6% (inactive); viability decrease (inhibition) [7]: 72.9% (active); viability decrease (inhibition) [8]: 35.2% (inactive); luciferase signal [14]: 36 AU (inactive)

Q: What does the source list for `CCCCC[C@@H](O)CC[C@H]1[C@@H]2Cc3cccc(OCC(=O)O)c3C[C@@H]2C[C@@H]1O`?
A: nuclear beta-catenin stimulation ([1]; at 10 µM): -0.3% (inactive); nuclear beta-catenin stimulation ([1]; stimulation, at 2 µM): 0.2%; insulin secretion stimulation [2]: -0.45% (inactive); GLP1 secretion stimulation [5]: 8.8% (inactive)

Q: Which nuclear beta-catenin stimulation ([1]; at 10 µM) does the source give for `C/C(=N\O)[C@@H](C)NCC(C)(C)CN[C@H](C)/C(C)=N/O` here?
A: 1.5% (inactive)

Q: What about the nuclear beta-catenin stimulation ([1]; stimulation, at 2 µM) of the same compound?
A: -1.3%

Q: What about the insulin secretion stimulation [2] of the same compound?
A: 1.9% (inactive)

Q: And the GLP1 secretion stimulation [5]?
A: -8.7% (inactive)

Q: Which results are given for `CO[C@H]1O[C@@H]2O[C@@]3(C)CC[C@H]4[C@H](C)CC[C@@H]([C@@H]1C)[C@@]24OO3`?
A: nuclear beta-catenin stimulation ([1]; at 10 µM): 1.9% (inactive); nuclear beta-catenin stimulation ([1]; stimulation, at 2 µM): 11.7%; insulin secretion stimulation [2]: -0.85% (inactive); viability decrease [3]: 33.2% (inactive); GLP1 secretion stimulation [5]: 2% (inactive); inhibition of viability [6]: -3% (inactive); viability decrease (inhibition) [7]: 2.9% (inactive); viability decrease (inhibition) [8]: 7.2% (inactive)
